Data on five molecules can be found in PubChem BioAssay.

Structures are written as SMILES. Active and inactive are the calls of the source.

The subject of assay [1] is Plasmodium falciparum Sir2 (PF13_0152, Sir2A). As to the kind of experiment: Plasmodium falciparum Sir2A binding compounds – biochemical, small-molecule microarray, 635 nm fluorescence, primary screen (AID 1098).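 Further: score merges spot fluorescence intensity with its signal-to-noise ratio.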 Conditions: fluorescence 635 nm, higher = more signal.
Assay [2] in a line: probe aDKK1 binding to arrayed compounds – biochemical, biotinylated probe, 635/667 nm fluorescence, primary screen (AID 1099).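 Further: score merges 667nm spot fluorescence with signal to noise across triplicate slides.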 Conditions: small-molecule microarray, higher = more signal.
The nature of assay [3]: probe aCHRDL2 binding to arrayed compounds – biochemical, biotinylated probe, 635/667 nm fluorescence, primary screen (AID 1100). Conditions: small-molecule microarray, higher = more signal.
Assay [4] in a line: change in splice reporter luminescence, either direction, cell-based, HEK293, spliceosome inhibition project, primary screen (AID 1101).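 Further: HEK293 cells carrying a splicing-competent luciferase reporter gene; test concentration not given here.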 Conditions: HEK293 splicing luciferase reporter, 24 h, higher = more signal, called active from +8 up or from −8 down. For orientation: Reporter assays use an easily measured gene product as a stand-in for the process of interest.
Assay [5] has as its target Fibroblast growth factor 10 (Homo sapiens) (UniProt O15520). As to the kind of experiment: compounds binding fibroblast growth factor 10 – biochemical, small-molecule microarray, 635 nm fluorescence, primary screen (AID 1102). Conditions: FGF10 binding, fluorescence 635 nm, higher = more signal.
For assay [6], the system named is glycogen synthase kinase-3 (GSK3A per assay name; protocol says GSK3B). As to the kind of experiment: compounds binding glycogen synthase kinase-3 – biochemical, small-molecule microarray, 635 nm fluorescence, GSK3A, primary screen (AID 1103). Further: the record names both GSK3A and GSK3B. Conditions: fluorescence 635 nm, higher = more signal.
Assay [7] concerns the target Epidermal growth factor receptor (Homo sapiens) (UniProt P00533). As to the kind of experiment: compounds binding epidermal growth factor receptor – biochemical, small-molecule microarray, 635 nm fluorescence, primary screen (AID 1104).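 Further: score merges 667 nm emission intensity with spot signal to noise over triplicate slides.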 Conditions: EGFR binding, higher = more signal.
For assay [8], the target named is Follistatin-related protein 3 (Homo sapiens) (UniProt O95633). The assay can be described thus: compounds binding follistatin-related protein 3 – biochemical, small-molecule microarray, 635 nm fluorescence, primary screen (AID 1105).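 Further: score merges emission near 667 nm and signal to noise per printed spot across three slides.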 Conditions: FSTL3 binding, higher = more signal.
Assay [9] addresses Dickkopf-related protein 1 (Homo sapiens) (UniProt O94907). The assay can be described thus: small molecules binding DKK1 protein – biochemical, small-molecule microarray, 635 nm fluorescence scan, primary screen (AID 1106).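 Further: score merges emission near 667 nm with signal to noise over three replicate slides.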 Conditions: higher = more signal.
For assay [10], the system named is Inhibin beta A chain (activin A). The assay can be described thus: small molecules binding activin A – biochemical, small-molecule microarray, 635 nm fluorescence scan, primary screen (AID 1107).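 Further: mouse activin A protein probed at 4.33 µg/mL on printed slides; score merges bound-protein fluorescence near 667 nm with spot signal-to-noise.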 Conditions: INHBA, higher = more signal.
Assay [11] relates to Human papillomavirus type 1a protein E7 (residues 44-93). The assay can be described thus: small molecules binding HPV E7 44-93 – biochemical, small-molecule microarray, residues 44-93, 635 nm fluorescence, primary screen (AID 1108).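 Further: E7 fragment applied at 1 µg/mL in TBST for 1 h at 4 C; score combines spot fluorescence with its signal to noise ratio.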 Conditions: fluorescence 635 nm, higher = more signal.
Assay [12] in a line: hepatitis C replication reporter changes, two-sided – Huh7 cells, luciferase reporter, HCV replication inhibitor project, primary screen (AID 1109).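 Further: huh7 hepatoma cells harbouring a luciferase neomycin HCV replicon reporter; luciferase luminescence as measure of HCV replicon replication; test concentration not given here.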 Conditions: Huh7 HCV replicon luciferase reporter, 48 h; higher = more signal.
Assay [13] deals with Left-right determination factor 2 (Homo sapiens) (UniProt O00292). As to the kind of experiment: small molecules binding LEFTY2 protein – biochemical, small-molecule microarray, 635 nm fluorescence scan, primary screen (AID 1110). Conditions: higher = more signal.
Assay [14] has as its target Calmodulin-1 (Homo sapiens) (UniProt P0DP23). As to the kind of experiment: small molecules binding calmodulin-1 with EGTA – biochemical, small-molecule microarray, Cy5-labelled CALM1, profiling panel (AID 1111).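 Further: labelled calmodulin applied in Tris saline Tween buffer holding calcium plus EGTA and DTT.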 Conditions: Cy5-CALM1 binding fluorescence, higher = more signal.
For assay [15] the target is unchanged. The assay can be described thus: small molecules binding Ca-loaded calmodulin-1 – biochemical, small-molecule microarray, Cy5-labelled CALM1, plus calcium, artefact control for SMM control-protein annotation, profiling panel (AID 1112).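 Further: score merges spot fluorescence with signal to noise from triplicate slides.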 Conditions: Cy5-CALM1 binding fluorescence, higher = more signal.
Assay [16] in a line: probe aWnt5a binding to arrayed compounds – biochemical, biotinylated probe, 635/667 nm fluorescence, primary screen (AID 1113).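 Further: score merges 667 nm fluorescence intensity with signal-to-noise per printed feature.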 Conditions: small-molecule microarray, higher = more signal.
The nature of assay [17]: probe aShh binding to arrayed compounds – biochemical, biotinylated probe, 635/667 nm fluorescence, primary screen (AID 1114).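 Further: probe is biotin-labelled aShh protein from a stem cell growth factor screen; measures binding of labelled protein to compounds printed on the slide; score merges feature fluorescence at 667 nm with signal-to-noise.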 Conditions: small-molecule microarray, higher = more signal.
Assay [18] can be described thus: probe aNog binding to arrayed compounds – biochemical, biotinylated probe, 635/667 nm fluorescence, primary screen (AID 1115).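 Further: probe is biotinylated aNog protein used at 0.15 µg/mL for 1 h at 4 C; z-score combines 667 nm fluorescence of each spot with its signal to noise.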 Conditions: small-molecule microarray, higher = more signal.
The target in assay [19] is Torsin-1A-interacting protein 1 (Homo sapiens) (UniProt Q5JTV8). The assay can be described thus: compound microarray binding of lysate hLAP1 – cell lysate, small-molecule microarray, COS7 lysate, 635/667 nm fluorescence, primary screen (AID 1116). Conditions: 635 nm fluorescence, higher = more signal.
Assay [20] has as its target Alpha-bungarotoxin (Bungarus multicinctus) (UniProt P60615). As to the kind of experiment: compounds binding labelled alpha-BTX control protein – biochemical, small-molecule microarray, Alexa647 label, 635/667 nm fluorescence, artefact control for SMM control protein annotation, profiling panel (AID 1117). Conditions: alpha-BTX-A647 binding fluorescence, higher = more signal.

Sequence of Alpha-bungarotoxin (Bungarus multicinctus) (P60615 whole entry, looked up): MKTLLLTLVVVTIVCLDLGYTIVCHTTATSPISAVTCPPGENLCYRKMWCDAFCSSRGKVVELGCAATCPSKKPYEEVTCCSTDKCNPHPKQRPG
Sequence of Follistatin-related protein 3 (Homo sapiens) (O95633 whole entry, looked up): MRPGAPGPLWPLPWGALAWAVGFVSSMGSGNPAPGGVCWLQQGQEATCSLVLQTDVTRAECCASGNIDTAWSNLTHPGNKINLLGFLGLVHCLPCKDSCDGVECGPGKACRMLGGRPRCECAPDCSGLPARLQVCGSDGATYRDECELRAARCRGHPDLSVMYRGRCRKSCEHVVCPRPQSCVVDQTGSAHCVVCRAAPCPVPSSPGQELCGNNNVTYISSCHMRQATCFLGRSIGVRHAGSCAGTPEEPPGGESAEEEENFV
Sequence of Torsin-1A-interacting protein 1 (Homo sapiens) (Q5JTV8 whole entry, looked up): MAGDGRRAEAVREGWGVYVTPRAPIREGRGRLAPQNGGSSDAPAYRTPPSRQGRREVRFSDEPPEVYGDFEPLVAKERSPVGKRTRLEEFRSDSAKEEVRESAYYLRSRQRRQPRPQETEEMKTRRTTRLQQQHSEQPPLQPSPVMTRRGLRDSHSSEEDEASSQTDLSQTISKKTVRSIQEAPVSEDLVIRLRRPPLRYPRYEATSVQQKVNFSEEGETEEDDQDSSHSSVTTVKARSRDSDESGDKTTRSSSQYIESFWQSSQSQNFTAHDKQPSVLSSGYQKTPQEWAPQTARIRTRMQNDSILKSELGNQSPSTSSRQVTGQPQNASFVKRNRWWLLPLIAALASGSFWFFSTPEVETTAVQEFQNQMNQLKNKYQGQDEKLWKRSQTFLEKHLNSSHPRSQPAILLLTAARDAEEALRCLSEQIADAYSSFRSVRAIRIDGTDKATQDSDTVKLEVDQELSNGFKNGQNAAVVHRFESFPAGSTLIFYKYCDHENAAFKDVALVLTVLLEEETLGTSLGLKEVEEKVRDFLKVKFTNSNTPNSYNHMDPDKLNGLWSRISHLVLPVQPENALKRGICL
Sequence of Dickkopf-related protein 1 (Homo sapiens) (O94907 whole entry, looked up): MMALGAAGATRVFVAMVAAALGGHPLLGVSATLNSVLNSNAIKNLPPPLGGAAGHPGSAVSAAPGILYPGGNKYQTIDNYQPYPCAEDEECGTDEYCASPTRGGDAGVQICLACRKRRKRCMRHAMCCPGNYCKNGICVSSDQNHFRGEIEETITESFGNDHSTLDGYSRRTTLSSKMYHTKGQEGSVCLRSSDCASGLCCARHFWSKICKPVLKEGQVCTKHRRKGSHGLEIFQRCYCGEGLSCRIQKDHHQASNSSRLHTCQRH
Sequence of Fibroblast growth factor 10 (Homo sapiens) (O15520 whole entry, looked up): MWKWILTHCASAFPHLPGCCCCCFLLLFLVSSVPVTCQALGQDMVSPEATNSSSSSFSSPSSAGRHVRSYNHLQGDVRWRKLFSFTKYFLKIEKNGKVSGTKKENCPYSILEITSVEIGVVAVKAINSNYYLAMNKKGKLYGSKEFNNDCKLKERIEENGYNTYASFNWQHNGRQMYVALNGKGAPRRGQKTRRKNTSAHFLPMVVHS
Sequence of Left-right determination factor 2 (Homo sapiens) (O00292 whole entry, looked up): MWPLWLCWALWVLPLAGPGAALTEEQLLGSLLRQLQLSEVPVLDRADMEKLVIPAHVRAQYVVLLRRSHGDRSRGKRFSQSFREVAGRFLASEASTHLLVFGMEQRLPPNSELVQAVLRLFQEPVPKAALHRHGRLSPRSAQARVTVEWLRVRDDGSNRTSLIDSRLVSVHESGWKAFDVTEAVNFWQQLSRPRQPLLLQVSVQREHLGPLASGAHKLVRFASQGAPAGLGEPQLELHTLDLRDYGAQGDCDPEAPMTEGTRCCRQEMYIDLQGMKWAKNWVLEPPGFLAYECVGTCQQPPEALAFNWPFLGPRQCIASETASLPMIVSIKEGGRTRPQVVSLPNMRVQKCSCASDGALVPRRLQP
Sequence of Epidermal growth factor receptor (Homo sapiens) (P00533 whole entry, looked up): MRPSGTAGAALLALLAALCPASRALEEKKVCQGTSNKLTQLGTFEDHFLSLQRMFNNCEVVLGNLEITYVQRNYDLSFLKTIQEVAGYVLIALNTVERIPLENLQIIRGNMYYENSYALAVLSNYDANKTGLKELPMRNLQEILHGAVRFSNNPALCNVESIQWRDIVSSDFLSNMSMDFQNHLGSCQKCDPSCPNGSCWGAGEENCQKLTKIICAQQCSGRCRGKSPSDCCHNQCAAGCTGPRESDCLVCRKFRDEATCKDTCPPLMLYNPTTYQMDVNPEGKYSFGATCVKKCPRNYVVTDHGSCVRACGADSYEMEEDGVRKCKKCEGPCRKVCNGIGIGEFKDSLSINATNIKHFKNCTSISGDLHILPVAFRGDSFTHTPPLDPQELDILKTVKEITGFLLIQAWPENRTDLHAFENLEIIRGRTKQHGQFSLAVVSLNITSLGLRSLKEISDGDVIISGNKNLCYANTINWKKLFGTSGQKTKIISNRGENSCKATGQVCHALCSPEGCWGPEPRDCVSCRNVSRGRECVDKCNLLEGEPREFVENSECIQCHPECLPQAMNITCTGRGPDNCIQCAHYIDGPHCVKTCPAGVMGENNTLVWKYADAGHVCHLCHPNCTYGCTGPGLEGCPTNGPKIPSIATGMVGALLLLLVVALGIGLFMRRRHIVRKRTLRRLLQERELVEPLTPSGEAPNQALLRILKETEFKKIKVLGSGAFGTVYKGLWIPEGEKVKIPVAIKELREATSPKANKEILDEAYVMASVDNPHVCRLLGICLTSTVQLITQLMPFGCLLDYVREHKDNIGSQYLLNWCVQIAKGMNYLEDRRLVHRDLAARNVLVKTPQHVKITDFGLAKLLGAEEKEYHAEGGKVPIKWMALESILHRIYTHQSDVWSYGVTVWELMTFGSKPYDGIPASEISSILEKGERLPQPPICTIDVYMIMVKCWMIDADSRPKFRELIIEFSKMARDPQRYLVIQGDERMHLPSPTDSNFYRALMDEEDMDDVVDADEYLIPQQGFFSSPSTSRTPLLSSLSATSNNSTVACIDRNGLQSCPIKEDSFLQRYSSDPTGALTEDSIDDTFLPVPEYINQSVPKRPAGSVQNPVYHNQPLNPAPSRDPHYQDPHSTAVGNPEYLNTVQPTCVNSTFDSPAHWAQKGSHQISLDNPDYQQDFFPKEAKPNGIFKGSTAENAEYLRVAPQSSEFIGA

As to `CC(C)N1CC=CC23O[C@@H]4/C=C\CCCOC(=O)C4[C@H]2C(=O)N(C(C)CO)[C@@H]3C1=O` (stereo not given in full), the composite z-score in assay [1] is 0.748; in assay [2] it was -0.4; in assay [3], 0.44; in assay [5], -0.663; in [6], -1.02; in assay [7], -0.962. Also, the composite z-score in assay [8] was -0.849; in [9] it was -1.35; in assay [10], 0.493; in assay [11], -0.7; in [13], -0.794; in [14], -0.814. The composite z-score was -0.242 in assay [15]; -0.308 in assay [16]; -0.167 in assay [17]; -0.356 in [18]; -0.401 in assay [19]; -0.393 in assay [20]. The z-score in assay [4] is -1.09 (inactive); in assay [12] it was 0.314.

`Cc1ccc(S[C@]2(C(=O)NCCN3CCOCC3)CC(=O)N(C(C)C)[C@@H]2c2ccc(CO)cc2I)cc1`: the composite z-score in [1] was 1.89; in assay [2], 0.713; in assay [3] it was 1.24; in [5], -0.477; in [6], -0.465; in assay [7], -1.19. In addition, the composite z-score was -0.55 in assay [8]; -0.908 in [9]; 0.968 in assay [10]; 0.89 in assay [11]; -0.532 in assay [13]; -1.17 in assay [14]. The composite z-score in assay [15] was -0.693; in assay [16], -0.154; in assay [17], -0.138; in [18], -0.119; in [19], 0.974; in [20] it was -1.08. The values for the z-score in [4] and in [12] were -1.48 (inactive) and -2.32, respectively.

Take `C#CCN(C(=O)OC(C)(C)C)[C@H](CO)c1ccccc1`: the composite z-score in assay [1] was -0.223; in assay [2] it was -0.331; in assay [3], -0.601; in assay [5], 0.286; in assay [6], 0.419; in [7] it was 0.258. In addition, the composite z-score was -0.0195 in [8]; 0.226 in assay [9]; -0.415 in [10]; 0.486 in [11]; 0.353 in assay [13]; -0.528 in assay [14]. For the same molecule, the composite z-score in assay [15] is -0.964; in [16], -0.18; in [17], -0.138; in [18] it was -0.141; in [19] it was 0.391; in [20], 0.0876. Besides, the results for the z-score in assay [4] and in assay [12] were 0.234 (inactive) and 0.712, respectively.

Regarding `COCCOC(=O)N1C(=O)[C@@]2(c3cc(C#CCNC(N)=O)ccc31)[C@H](C(=O)Nc1nc3ccccc3s1)[C@H]1C(=O)O[C@H](c3ccccc3)[C@H](c3ccccc3)N1[C@@H]2c1ccc(O)cc1`, the composite z-score is 0.576 in assay [1]; 0.406 in assay [2]; 0.774 in [3]; 0.777 in [5]; 1.06 in assay [6]; 0.195 in [7]. For the same molecule, the composite z-score in assay [8] came out at 0.783; in assay [9], 0.393; in [10] it was 0.719; in assay [11], 1.2; in [13], 0.23; in assay [14], 0.68. Moreover, the composite z-score is 0.575 in [15]; -0.124 in assay [16]; 0.0483 in [17]; -0.314 in assay [18]; 0.618 in [19]; 1.6 in assay [20]. Further, the z-score in assay [4] was 1.05 (inactive); in [12] it was -1.21.

For `O=C1NC(=O)C2C1C=CC(C(O)C(O)CO)N2Nc1ccccn1` (stereo not given), the composite z-score in assay [1] is 0.0854; in assay [2], -0.191; in assay [3], -0.104; in assay [5], 0.183; in [6], 0.335; in assay [7], 0.386. Further, the composite z-score in [8] was determined as 0.178; in [9], 0.173; in [10], 0.0473; in assay [11] it was 0.492; in assay [13], 0.322; in [14], 0.339. The composite z-score in assay [15] was -0.635; in assay [16] it was 0.0502; in assay [17], -0.0035; in assay [18], -0.201; in assay [19], 0.0465; in assay [20], 0.315. Moreover, the results for the z-score in assay [4] and in assay [12] were -0.396 (inactive) and 0.538, respectively.
